Assay [1] is described as follows: qHTS assay to identify small molecule agonists of the vitamin D receptor (VDR) signaling pathway - cell viability counter screen (AID 743224). Further: nearly all actives have a fitted effect of over 50% in size. Further: potency means the concentration at half of the fitted maximal effect. To be noted: VDR-bla HEK293T viability, CellTiter-Glo luminescence, 16 h; series mostly up to 62.6 µM. The essentials: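 VDR-bla cells were preincubated 4 h at 37C/5% CO2, then exposed to compounds for 16 h. After the 2 h room-temperature bla FRET read, CellTiter-Glo was added to the same wells and luminescence read after 30 min.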

The nature of assay [2]: qHTS assay to identify small molecule antagonists of the vitamin D receptor (VDR) signaling pathway - cell viability counter screen (AID 743225). Further: nearly all actives have a fitted effect of over 50% in size. Further: potency means the concentration at half of the fitted maximal effect. To be noted: VDR-bla HEK293T viability, CellTiter-Glo luminescence, 16 h; series mostly up to 61 µM. The essentials: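 VDR-bla HEK 293T cells, 4 h pre-incubation at 37C, then compound plus 1-alpha,25-dihydroxyvitamin D3 (3 nM final) for 16 h. After the beta-lactamase FRET read, CellTiter-Glo was added to the same wells; luminescence after 30 min at room temperature.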

The nature of assay [3]: qHTS assay to identify small molecule agonists of the NFkB signaling pathway - cell viability counter screen (AID 1159515; calls by dose curve; further: nearly all actives have a fitted effect of over 55% in size; further: potency means the concentration at half of the fitted maximal effect). The settings on record: NFkB-bla ME-180 viability, CellTiter-Glo luminescence, 5 h; series mostly up to 61 µM. In a few lines: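 NFkB-bla ME-180 cells, 2,000/well, were plated overnight at 37 C, 5% CO2, then exposed to compounds in DMSO for 5 hr. After the bla FRET read, CellTiter-Glo was added to the same wells; luminescence was read after 30 min at room temperature.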

Assay [4] is described as follows: qHTS assay to identify small molecule agonists of the endoplasmic reticulum stress response signaling pathway (AID 1159516; active means well fitted activation curve with a large enough effect in the signal ratio in the repeat runs, not every such curve was filed as active; the % refers to the signal ratio). To be noted: ESRE-bla HeLa, ER stress beta-lactamase reporter, 5 h; series mostly up to 61 µM. In a few lines:
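CellSensor ESRE-bla HeLa cells, carrying a beta-lactamase reporter driven by the ER stress response element, were plated overnight and exposed to compounds for 5 hr at 37 C. Reporter activity was read as FRET substrate fluorescence after 2 hr at room temperature.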
(In general: qHTS replaces the single test concentration by a dilution series.)

A short description of assay [5]: qHTS assay to identify small molecule agonists of the endoplasmic reticulum stress response signaling pathway - cell viability counter screen (AID 1159517; calls by dose curve; further: nearly all actives have a fitted effect of over 50% in size; further: potency means the concentration at half of the fitted maximal effect). The settings on record: ESRE-bla HeLa viability, CellTiter-Glo luminescence, 5 h; series mostly up to 61 µM. In a few lines:
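CellTiter-Glo was added to wells already read for beta-lactamase FRET, and luminescence was recorded 30 min later. Cells: ESRE-bla HeLa, 1,500 per well, compound exposure 5 hr at 37 C.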

The nature of assay [6]: qHTS assay to identify small molecule antagonists of the retinoid-related orphan receptor gamma (ROR-gamma) signaling pathway - cell viability counter screen (AID 1159520). Further: nearly all actives have a fitted effect of over 50% in size. Further: potency means the concentration at half of the fitted maximal effect. To be noted: Tet-on RORgamma CHO cells viability, ATP luminescence, 16 h; series mostly up to 92.4 µM. The essentials: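 Tet-on ROR gamma CHO cells (1,000/well) were plated 4 hr, given compounds in DMSO for 2 hr at 37 C, then induced with 1 uM final doxycycline for 16 hr. Viability was read as ATP by CellTiter-Glo luminescence after 30 min.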

For assay [7], the target named is Nuclear receptor ROR-gamma (Homo sapiens) (UniProt P51449). The assay is described as follows: qHTS assay to identify small molecule antagonists of the retinoid-related orphan receptor gamma (ROR-gamma) signaling pathway (AID 1159521; further: nearly all actives have a fitted effect of over 50% in size; further: potency means the concentration at half of the fitted maximal effect). The settings on record: Tet-on RORgamma CHO cells, RORE-luciferase, 16 h; series mostly up to 92.4 µM. The essentials: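 Tet-on RORγ CHO cells carrying a ROR response element–luciferase reporter were pretreated with compounds for 2 h, then induced with 1 uM (final) doxycycline hyclate for 16 h at 37 C. Antagonism was read as decreased ONE-Glo luminescence.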

A short description of assay [8]: qHTS assay to identify small molecule agonists of the AP-1 signaling pathway - cell viability counter screen (AID 1159525; calls by dose curve; further: nearly all actives have a fitted effect of over 55% in size; further: potency means the concentration at half of the fitted maximal effect). The settings on record: ME-180 AP-1-bla cells viability, ATP luminescence, 5 h; series mostly up to 76.8 µM. The essentials: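 ME-180 AP-1-bla, 2500 cells/well, Opti-MEM + 0.5% dialyzed FBS; overnight 37 °C; cpd 15-pt titration, 5 h 37 °C; CellTiter-Glo 30 min RT; luminescence read; normalised to TOAB and DMSO controls.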

A short description of assay [9]: qHTS assay to identify small molecule agonists of the AP-1 signaling pathway (AID 1159526; calls by dose curve). The settings on record: ME-180 (cervical carcinoma) AP-1-bla reporter, beta-lactamase FRET ratio, 5 h; series mostly up to 76.8 µM.
The nature of assay [10]: qHTS assay to identify small molecule agonists of the RXR signaling pathway - cell viability counter screen (AID 1159529). Further: nearly all actives have a fitted effect of over 50% in size. Further: potency means the concentration at half of the fitted maximal effect. The settings on record: RXR-alpha-bla HEK293T viability, CellTiter-Glo, 16 h; series mostly up to 76.8 µM. The essentials:
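RXR-alpha-UAS-bla HEK 293T cells in medium with 2% charcoal-stripped FBS were preincubated 5 hr, then exposed to compounds for 16 hr at 37 C. Viability was read as CellTiter-Glo luminescence after 30 min at room temperature.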

A short description of assay [11]: qHTS assay to identify small molecule antagonists of the retinoid acid receptor (RAR) signaling pathway - cell viability counter screen (AID 1159551). Further: nearly all actives have a fitted effect of over 35% in size. Further: potency means the concentration at half of the fitted maximal effect. To be noted: C3RL4 cells viability, ATP luminescence (CellTiter-Glo), 6 h; series mostly up to 92.4 µM. The essentials:
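C3RL4 cells were seeded overnight at 37 C, then treated with compounds plus 1 uM (final) retinol for 6 h at 37 C. Viability was read as ATP by CellTiter-Glo luminescence after 30 min at room temperature.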

Assay [12] deals with Retinoic acid receptor RXR-alpha (Homo sapiens) (UniProt P19793). Briefly: qHTS assay to identify small molecule agonists of the RXR signaling pathway (AID 1159527; calls by dose curve; further: nearly all actives have a fitted effect of over 35% in size). To be noted: HEK293T RXRa-UAS-bla, beta-lactamase ratio, 16 h; series mostly up to 76.8 µM. In a few lines:
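GeneBLAzer RXR-alpha-UAS-bla HEK 293T cells in medium with 2% charcoal-stripped FBS, pre-incubated 5 hr at 37 C, then exposed to compounds 16 hr. Beta-lactamase reporter read by FRET substrate, 2 hr room temperature, 460/530 nm emission.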

Assay [13] is described as follows: qHTS assay to identify small molecule antagonists of the retinoic acid receptor (RAR) signaling pathway (AID 1159552; further: nearly all actives have a fitted effect of over 50% in size; further: potency means the concentration at half of the fitted maximal effect). The settings on record: C3RL4 RARE luciferase reporter, retinol-stimulated, 6 h; series mostly up to 92.4 µM. The essentials: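 RARE-luc C3RL4 cells; cpds + 1 uM (final) retinol, 6 hr, 37 C/5% CO2; luciferase reagent, 30 min RT, luminescence readout. Inhibitors of retinol-driven signal scored.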

Assay [14] can be described thus: qHTS assay to identify small molecule agonists of the retinoic acid receptor (RAR) signaling pathway (AID 1159553). The settings on record: C3RL4 RARE luciferase reporter, agonist, 6 h; series mostly up to 73.3 µM. In a few lines: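 C3RL4 cells carrying a RARE luciferase reporter were plated overnight at 37 C, then exposed to compounds in DMSO for 6 hr at 37 C and 5% CO2. Luminescence was read 30 min after luciferase reagent addition at room temperature.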

Assay [15] is described as follows: qHTS assay to identify small molecule antagonists of the estrogen related receptor (ERR) signaling pathway - cell viability counter screen (AID 1224818).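 Further: viability measured after 17.5 h of compound exposure.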 To be noted: ERR reporter cell line viability counter screen; series mostly up to 46.1 µM. The essentials:
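ERR reporter cells plated 6 h at 37 C/5% CO2, then compounds in DMSO pin-transferred and incubated 17.5 h at 37 C. Viability read as CellTiter-Fluor fluorescence after 30 min at 37 C.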

Assay [16] can be described thus: qHTS assay to identify small molecule antagonists of the estrogen related receptor signaling pathway with the pleiotropic PPARgamma coactivator (PGC) cell viability counter screen (AID 1224822). To be noted: ERR/PGC reporter cell line viability counter screen; series mostly up to 46.1 µM. The essentials:
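PGC/ERR cells were seeded at 2,000 cells/well, rested 6 h at 37 C/5% CO2, then given compounds in DMSO by pin tool and incubated 17.5 h at 37 C. Viability came from CellTiter-Fluor fluorescence after 30 min.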

Values joined by “and” are separate entries in the source; they are usually repeats but may differ in a detail not shown here. Equal entries are not always repeated. Results filed as inconclusive are left out. Where a structure was tested more than once in an assay, its records may differ in their call. Active and inactive are the calls of the source. Unless noted, the call rests on the fitted dose curve; in most records, active means well fitted curve in the direction sought with a large enough effect in the repeat runs; inconclusive means weak or mixed curves; inactive means no such curve, though single readings can be large; an effect the other way counts as inactive or inconclusive.

Retinoic acid receptor RXR-alpha (Homo sapiens), sequence (P19793 whole entry, looked up): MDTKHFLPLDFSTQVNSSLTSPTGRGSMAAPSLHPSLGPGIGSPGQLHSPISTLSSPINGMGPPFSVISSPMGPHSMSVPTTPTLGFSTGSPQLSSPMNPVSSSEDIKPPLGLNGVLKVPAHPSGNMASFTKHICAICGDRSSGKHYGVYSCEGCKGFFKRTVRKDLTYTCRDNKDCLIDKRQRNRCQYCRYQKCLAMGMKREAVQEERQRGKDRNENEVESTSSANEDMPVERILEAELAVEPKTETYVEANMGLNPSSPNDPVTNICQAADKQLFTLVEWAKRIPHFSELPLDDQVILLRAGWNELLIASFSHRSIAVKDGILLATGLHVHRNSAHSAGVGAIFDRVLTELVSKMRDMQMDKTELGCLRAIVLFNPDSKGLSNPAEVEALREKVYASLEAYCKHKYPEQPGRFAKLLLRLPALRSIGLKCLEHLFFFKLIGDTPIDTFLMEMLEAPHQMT

Regarding `CCOc1ccc(NC(C)=O)cc1`, the Potency result in [1], in assay [2], in assay [3], in assay [4], in assay [5] and in assay [6] was “inactive” in each case. Besides, the Potency result in assay [7], in [8], in [9], in assay [10] and in assay [11] was “inactive” in each case.

On to `O=C(O)c1ccccc1`, for which the Potency entry in assay [1], in assay [2], in assay [3], in assay [4], in assay [5] and in assay [6] was “inactive” in each case. The Potency entry in [7], in assay [8], in assay [9], in assay [10] and in assay [11] was “inactive” in each case.

Regarding `OC[C@H]1O[C@H](O[C@]2(CCl)O[C@H](CCl)[C@@H](O)[C@@H]2O)[C@H](O)[C@@H](O)[C@H]1Cl`, the Potency entry in [1], in assay [2], in assay [3], in [4], in assay [5] and in assay [6] was “inactive” each time. The Potency entry in assay [7], in assay [8], in [9], in assay [10] and in assay [11] was “inactive” each time.

For the compound `O=C1c2c(O)cccc2Cc2cccc(O)c21`, the Potency entry in assay [1], in assay [2], in assay [3], in assay [5], in [6] and in assay [7] was “inactive” throughout. In addition, the Potency entry in assay [8], in assay [9], in assay [12], in assay [10] and in [11] was “inactive” throughout.

In the case of `C/C=C/C=C/C(=O)O`, the Potency entry in assay [1], in [2], in assay [3], in [4], in [5] and in assay [6] was “inactive” each time. Moreover, the Potency result in assay [7], in [8], in assay [9], in [10] and in assay [11] was “inactive” throughout.

As for `CCCCCCCCCCCCCCCC[N+](C)(C)Cc1ccccc1`, the Potency was 31.9 µM (active) and 8.86 µM (active) and 26.6 µM (active) in [1]; 45 µM (active) and 17.7 µM (active) and 21.3 µM (active) in assay [2]; 56.7 µM (active) and 49.8 µM (active) and 21.3 µM (active) in assay [3]; 25.3 µM (active) and 39.6 µM (active) in assay [5]; 70.8 µM (active) and 55.5 µM (active) and 29.8 µM (active) in assay [6]; 56.2 µM (active) and 27.8 µM (active) and 13.3 µM (active) in assay [7]. Besides, the Potency is 40.1 µM (active) and 49.8 µM (active) and 23.9 µM (active) in assay [8]; 17.9 µM (active) and 14 µM (active) and 4.25 µM (active) in assay [10]; 79.4 µM (active) and 62.2 µM (active) and 29.8 µM (active) in assay [11]; 56.2 µM (active) and 27.8 µM (active) and 23.7 µM (active) in assay [13].

For the compound `CCCCCCCCCCCC[N+](C)(C)Cc1ccccc1`, the Potency in assay [1] is 27 µM (active) and 29.9 µM (active) and 13.3 µM (active); in assay [2], 19.1 µM (active) and 15 µM (active) and 21.3 µM (active); in [3], 53.9 µM (active) and 47.4 µM (active) and 23.9 µM (active); in assay [5], 17 µM (active) and 21.2 µM (active) and 26.8 µM (active); in [6], 67.3 µM (active) and 66.4 µM (active) and inactive; in assay [7] it was 47.6 µM (active) and 21.1 µM (active). The Potency in assay [8] was 23.9 µM (active); in assay [10] it was 6.78 µM (active) and 8.43 µM (active) and 1.69 µM (active); in [11], 60 µM (active) and 74.5 µM (active).

As for `CC(=O)CC(c1ccccc1)c1c(O)c2ccccc2oc1=O` (centres undefined), the Potency entry in assay [1], in assay [2], in [3], in [4], in [5] and in [6] was “inactive” throughout. The Potency entry in [7], in assay [8], in assay [9], in assay [10] and in [11] was “inactive” each time.

For the compound `F[B-](F)(F)F`, the Potency result in assay [1], in assay [2], in assay [3], in [4], in [5] and in [6] was “inactive” each time. Also, the Potency result in [8], in assay [9], in assay [10] and in [11] was “inactive” throughout. The Potency entry in assay [7] is “inactive and 49.2 µM (active)”.

For `CC(C)c1c(C(=O)Nc2ccccc2)c(-c2ccccc2)c(-c2ccc(F)cc2)n1CC[C@@H](O)C[C@@H](O)CC(=O)O`, the Potency entry in assay [1], in assay [2], in assay [3], in assay [4], in [5] and in [8] was “inactive” in each case. The Potency entry in assay [9], in [10], in assay [11], in assay [14] and in assay [16] was “inactive” in each case. In addition, the Potency in assay [7] was 1.86 µM (active) and 11.4 µM (active) and 2.66 µM (active). The call in assay [15] was inactive.

Take `Cc1cc(C)nc(NS(=O)(=O)c2ccc(N)cc2)n1`: the Potency entry in [1], in [2], in assay [3], in assay [4], in assay [5] and in [6] was “inactive” each time. Besides, the Potency result in [8], in assay [9], in assay [10], in [11], in assay [13] and in assay [14] was “inactive” in each case.

Take `CN1[C@@H]2CC(OC(=O)[C@H](CO)c3ccccc3)C[C@H]1[C@@H]1O[C@@H]12` (some centres undefined): the Potency result in [1], in assay [2], in [3], in assay [4], in [5] and in assay [6] was “inactive” in each case. The Potency result in [7], in [8], in [9], in [10] and in [11] was “inactive” in each case.

For the compound `O=C1OC2(c3ccccc31)c1cc(Br)c(O)c(Br)c1Oc1c2cc(Br)c(O)c1Br`, the Potency result in [1], in [2], in assay [3], in assay [5], in [6] and in [7] was “inactive” in each case. The Potency result in assay [8], in assay [9], in [10], in assay [11], in assay [13] and in [14] was “inactive” in each case.
